Compound activity from PubChem.
Most compounds without a hit are left out; they make up all but 19% or so of the library.
IL1B secr inh: blocks inflammasome-driven IL-1 beta release. activity change, % at 57.5 µM. AID 743279. THP-1 LPS/ATP IL-1B secretion, AlphaLISA, 16 h; stronger effect = lower value. 360,000 tested, 4.7% active; in the data active = activity change below about -50%; inconclusive = mostly about -30% to -49%
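THP-1 cells pretreated 1 hr with compounds (up to 57.5 uM final), then stimulated with LPS (250 ng/mL final) plus ATP (1.25 mM final); secreted IL-1B measured by AlphaLISA after 16 hr, decreased signal indicating inhibition.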
TDP1 cell noCPT: qHTS for Inhibitors of human tyrosyl-DNA phosphodiesterase 1 (TDP1): qHTS in cells in absence of CPT | Potency, µM (series often up to 46.2 µM), inactives show at the highest dose activity change, negative = growth inhibition, most hits filed as inhibitors | AID 686978, 2013 | DT40 Tdp1-/- hTDP1 cells, no CPT, ATP luminescence, 48 h | 420,000 tested, 15% active; note: potency is the fitted concentration of half-maximal effect; nearly all actives have a fitted effect of over 55% in size
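Growth kinetics read by CellTiter-Glo luminescence after ≥48 hr at 37 °C. Cells: DT40 Tdp1-/- stably carrying human TDP1, 400 per well, compound exposure in the absence of CPT (DMSO vehicle).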
HT1080 IDH1KD tx: HT-1080 IDH1 knockdown cell toxicity (counter line); HT-1080 IDH1 knockdown viability, ATP luminescence, 48 h; Potency, µM (top dose mostly 46.1 µM), without a hit: at the top dose activity, negative = toxicity, usual class: cytotoxic; 360,000 tested, 2% active; AID 686971;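 note: potency is the fitted concentration of half-maximal effect; 0% = DMSO wells and -100% = cell-free medium wells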
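Knockdown cells (IDH1KD HT-1080) received compounds 2 h after plating at 750 cells/well and were kept 48 h at 37 °C in 5% FBS RPMI. A CellTiter-Glo luminescence read gave % activity for curve fitting.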
TDP1 cell CPT: growth inhibition of DT40 Tdp1-/-;hTDP1 cells with camptothecin (screen for TDP1 inhibitors) | chicken DT40 Tdp1-/-;hTDP1 cells + 20 nM CPT, ATP luminescence, 48 h | 420,000 tested, 12% active | Potency, µM (titrated, usually from 46.2 µM), inactives show top-dose activity change, negative = growth inhibition, usual class: inhibitors; note: potency is the fitted concentration of half-maximal effect; nearly all actives have a fitted effect of over 55% in size
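Chicken DT40 Tdp1-/- cells complemented with human TDP1, 400 cells/well, exposed to compounds plus 20 nM camptothecin for at least 48 h at 37 C; viability read as ATP content by CellTiter-Glo luminescence.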
ELG1 repair inh: ELG1-dependent DNA repair inhibition | 330,000 tested, 2.3% active | HEK293T ELG1-luciferase reporter, luminescence, 16 h; DNA damage induced by 5-fluorouridine | Potency, µM (top dose mostly 46.1 µM), for inactives: top-dose activity change, negative = inhibition, actives largely listed as inhibitors | AID 504467; note: potency is the fitted concentration of half-maximal effect; nearly all actives have a fitted effect of over 55% in size
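HEK293T cells expressing luciferase-tagged ELG1 (2,000/well) received 5-Fluorouridine plus compound or DMSO for 16 hr at 37 °C. Luciferase was read by ONE-Glo luminescence after 30 min at room temperature.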
HT1080NT lethal: kills 2HG-producing HT-1080-NT fibrosarcoma cells. HT-1080-NT fibrosarcoma viability, CellTiter-Glo ATP luminescence, 48 h. Potency, µM (doses to about 46.1 µM), for the others: at the highest dose activity, negative = less viability, most hits filed as cytotoxic. 360,000 tested, 1.6% active. AID 686970;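 note: NT is the 2HG producing partner of a matched IDH1 knockdown line; potency is the fitted concentration of half-maximal effect; 0% = DMSO-treated cells and -100% = media-only wells without cells; nearly all actives have a fitted effect of over 55% in size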
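Read-out is CellTiter-Glo luminescence after 10 minutes at room temperature, following 48 hours' compound treatment of HT-1080-NT cells (750 cells/well, RPMI, 5% FBS, 37 degrees C).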
Numbers without * were called inactive; ? = inconclusive; nt = no result shown. Unless noted, calls come from the whole dose curve; as a rule, active = well fitted curve in the direction sought with a large enough effect; inconclusive = small, poorly fitted or top-dose-only effect, or another doubt; inactive = no such curve, though single readings can be large; an effect the other way counts as inactive or inconclusive. Unless noted, % is set by controls: 0 for no effect and ±100 for the full control effect.

SMILES	IL1B secr inh	TDP1 cell noCPT	HT1080 IDH1KD tx	TDP1 cell CPT	ELG1 repair inh	HT1080NT lethal
CC(=O)c1cccc(NC(=O)Cn2c(=O)oc3cc(S(=O)(=O)N4CCCC4)ccc32)c1	24	-11%	8%	4%	-11%	10%
O=C(Nc1ccc(NC(=O)c2ccc3c(c2)OCCO3)cc1)c1ccccc1	30	-4%	?	?	22%	16µM*
CC(C)OC(=O)c1cc(C(=O)c2cc(F)ccc2O)coc1=N	15	-16%	-2%	-22%	-14%	-3%
Cc1ccc(N2CC(NC(=O)CCCc3ccccc3)CC2=O)cc1 (centres undefined)	nt	-5%	nt	-29%	nt	nt
Cc1nnc(NC(=O)CSc2nccn2-c2cccc(Cl)c2)s1	nt	-16%	nt	5%	nt	nt
O=C1C=C(c2ccc3ncccc3c2)C[C@@H](c2ccc3c(c2)OCO3)C1	9	2.6µM*	8.2µM*	2.1µM*	?	10µM*
COCCCOc1cc(NCc2ccccc2)c2ncn(C(C)C)c2c1	-1	-18%	1%	3%	24%	0%
CCSC1=NC2(CCCCC2)Nc2sc3c(c21)CCCC3	-22	?	-1%	23µM*	3%	-16%
O=c1c2c([nH]c3ccc(Br)cc13)CCCC2	-10	?	-3%	23µM*	-9%	1%
CCOC(=O)[C@H]1[C@H]2COc3ccc(Cl)cc3[C@@H]2N2C(=O)c3cc(Br)ccc3NC(=O)[C@@]12C	?	21µM*	-9%	16µM*	-28%	-8%
COc1cccc(-c2cncnc2NCc2cccnc2)c1	nt	-26%	nt	-10%	nt	nt
Cc1noc(C)c1S(=O)(=O)N(CC(=O)NCc1ccc2c(c1)OCO2)c1ccc(C(C)C)cc1	-2	?	-9%	?	-17%	0%
CCOC(=O)Nc1ccc2c(c1)N(CCCN(C)C)c1ccccc1CC2	-10	?	-4%	23µM*	?	-25%
Cc1nc2c3ccccc3nc(NNC(=O)CCC(=O)O)n2n1	nt	-16%	nt	-8%	nt	nt
O=C(NCc1ccc(F)cc1)c1ccc(CSc2nc3ccncc3n2Cc2ccc(F)cc2)cc1	nt	-97%	nt	23µM*	nt	nt
Cn1c(NC(=O)c2ccc(F)cc2)c(-c2cccs2)c(=O)c2ccccc21	-58*	?	-6%	?	-6%	9%
O=C1Nc2ccc(Cl)cc2C(=O)C1(F)c1ccccc1 (centres undefined)	?	?	-16%	?	17%	-19%
CC1(C)OC2CC3C4CC(F)C5=CC(=O)C=CC5(C)C4C(O)CC3(C)[C@]2(C(=O)CO)O1 (some centres undefined)	nt	-12%	nt	-25%	nt	nt
COc1ccc(Nc2cc(C(=O)NCCCN(C)Cc3ccccc3)c3ccccc3n2)cc1OC	nt	21µM*	nt	23µM*	nt	nt
S=C(NCc1ccco1)Nc1cccc(Cl)c1	0	?	?	-12%	-3%	?
Cc1nn(-c2ccccc2)c(C)c1/C=N/NC(=O)c1cc(-c2cccc3ccccc23)n[nH]1	-15	16µM*	?	?	16µM*	?
N#Cc1ccc(OCC(=O)OCC(=O)NC2CC2)cc1	6	-5%	7%	2%	24%	7%
COC(=O)c1ccc(C2Nc3cccc4cccc(c34)N2)cc1	6	9.2µM*	-25%	8.2µM*	4%	-5%
